# Measured values from the supplement of paper PMC6555819.
# What was measured:
# Assay in all cases: PBM binding z-score (relative to random genomic background probes); higher = stronger binding; sequences stand for … in GC…GCGATTGACAGCGTAGAATGAAGG
# [1] = tested on: FXR:RXRa (NR concentration 270 nM, RXRa partner concentration 90 nM)
# In short: (§1)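 Binding z-scores were set against random background probes. The data came from custom Agilent 4×180K protein-binding microarrays carrying double-stranded probes with 34-nt variable regions, incubated 1 h with ligand-free nuclear receptor dimers. Partner-specific antibodies detected binding, and scanned fluorescence was regression-normalized.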
# [2] = tested on: LXRa:RXRa (NR concentration 270 nM, RXRa partner concentration 90 nM)
# In short: as §1
# [3] = tested on: LXRa homodimer (NR concentration 270 nM)
# In short: as §1
# [4] = tested on: LXRb:RXRa (NR concentration 270 nM, RXRa partner concentration 90 nM)
# In short: as §1
# [5] = tested on: LXRb homodimer (NR concentration 270 nM)
# In short: as §1
# [6] = tested on: PPARa:RXRa (NR concentration 270 nM, RXRa partner concentration 90 nM)
# In short: as §1
# [7] = tested on: PPARg:RXRa (NR concentration 180 nM, RXRa partner concentration 90 nM)
# In short: as §1
# [8] = tested on: PPARg:RXRa 270nM:90nM, anti-RXR (NR concentration 270 nM, RXRa partner concentration 90 nM)
# In short: as §1
# [9] = tested on: PPARg:RXRa 30nM:10nM, anti-RXR (NR concentration 30 nM, RXRa partner concentration 10 nM)
# In short: as §1
# [10] = tested on: PPARg:RXRa 90nM:30nM, anti-RXR (NR concentration 90 nM, RXRa partner concentration 30 nM)
# In short: as §1
# [11] = tested on: PPARg:RXRa DBDmut IVT, anti-RXR (DBD mutation: RXRa K156A/R161A, NR concentration 270 nM, RXRa partner concentration 90 nM)
# In short: as §1
# [12] = tested on: PPARg:RXRa IVT, anti-PPARg (NR concentration 270 nM, RXRa partner concentration 90 nM)
# In short: as §1
# [13] = tested on: PPARg DBDmut:RXRa IVT, anti-PPARg (DBD mutation: PPARg1 K132A/R137A, NR concentration 270 nM, RXRa partner concentration 90 nM)
# In short: as §1
# [14] = tested on: PPARg DBDmut IVT, anti-PPARg (DBD mutation: PPARg1 K132A/R137A, NR concentration 270 nM)
# In short: as §1
# [15] = tested on: PPARg homodimer (NR concentration 180 nM)
# In short: as §1
# [16] = tested on: PXR:RXRa (NR concentration 270 nM, RXRa partner concentration 90 nM)
# In short: as §1
# [17] = tested on: PXR homodimer (NR concentration 270 nM)
# In short: as §1
# [18] = tested on: RARa:RXR (NR concentration 270 nM, RXRa partner concentration 90 nM)
# In short: as §1
# [19] = tested on: RARa homodimer (NR concentration 270 nM)
# In short: as §1
# [20] = tested on: RARb:RXRa (NR concentration 270 nM, RXRa partner concentration 90 nM)
# In short: as §1
Sequence,PBM binding z-score [1],PBM binding z-score [2],PBM binding z-score [3],PBM binding z-score [4],PBM binding z-score [5],PBM binding z-score [6],PBM binding z-score [7],PBM binding z-score [8],PBM binding z-score [9],PBM binding z-score [10],PBM binding z-score [11],PBM binding z-score [12],PBM binding z-score [13],PBM binding z-score [14],PBM binding z-score [15],PBM binding z-score [16],PBM binding z-score [17],PBM binding z-score [18],PBM binding z-score [19],PBM binding z-score [20]
CCTACTTGGCCAAAGGTCATTGATTCCAATGCTC,5.47,5.24,4.8,5.11,1.42,5.78,9.42,8.35,8.32,9.45,2.53,4.83,0.228,0.876,3.67,5.46,2.07,5.85,1.65,4.57
TTGCCTAGGTCATGCGGGCCAGTATAGTGTCGGC,4.05,2.72,0.0559,1.52,-0.792,3.42,2.01,2.28,-0.182,1.06,1.47,2.82,0.433,-0.575,0.753,1.39,-0.692,2.31,-0.448,3.82
TCAGACAGGTGAAGGTAAGTCAGGTACGCAGTCG,0.571,0.454,-0.273,0.356,-0.365,0.993,0.552,2.03,4.06,2.93,2.4,1.07,-0.136,-0.843,1.02,0.265,0.282,0.741,0.234,1.08
CAAACTAGGTCACCGGAAGGGCAAAGTCCGCATG,4.22,3.85,0.736,2.88,0.171,5.16,8.84,6.95,4.85,6.67,8.45,8.73,1.66,1.37,1.44,3.29,0.241,3.92,0.698,4.47
CCTAGGAGGACAGAAGGTCAGAGCTGTCCGCTTT,1.3,1.59,0.0675,1.11,-0.837,1.93,0.741,2.08,-0.108,1.7,0.0548,0.781,-1.45,-0.918,0.868,1.59,-0.0903,1.98,0.629,3.02
AGAACGAGGGCAATCAGTTGATAGCACGGGTGGC,0.397,0.342,-0.0973,0.0776,0.0962,1.68,1.44,1.15,0.168,0.658,3.4,3.01,0.487,-0.148,-0.207,1.03,1.55,0.384,-0.0136,2.09
TTACCAAGGTGAGCTGAGGTCTTTGATCCAACTC,-0.159,0.0694,-0.392,-0.341,-1.02,0.662,-0.133,0.0949,-0.176,-0.0349,0.776,1.72,-0.073,-0.0335,-0.466,2,-0.613,2.56,-0.713,1.17
CCTCGGAGGACAACAGAAGGTCAGAGCTGCCAGA,0.854,1.74,0.922,1.14,-0.67,1.78,0.435,0.249,-0.533,-0.218,0.129,0.0477,-0.565,-1.32,1.42,1.43,-0.04,1.95,0.344,3.02
CTCGAAACGTCGGTTGAGGTGAGTATACGGATAA,0.172,-0.188,-0.566,-0.297,-0.3,-0.163,0.00135,-0.342,-0.256,-0.221,-0.197,-0.061,0.192,0.207,0.264,0.0163,-0.284,0.752,-0.037,0.205
ACTCAAAGTTCATCTAGGTAACGTAAGATATGCT,6.73,6.05,5.36,4.18,2.43,4.79,3.49,3.98,1.56,2.74,1.43,2.81,2.23,2.06,3.4,5.34,7.92,4.08,2.11,5.33
ACTATTAGTTGAATTAGGGCAACCGATACGACGC,0.466,-0.0406,0.224,-0.00259,0.376,1.19,1.47,1.12,0.71,1.04,2.66,3.69,1.92,1.76,1.34,-0.0416,0.205,0.264,1.47,0.87
TCAGACAGGTGAAGGTTACTCAGGTACGCAGTCG,1.24,3.55,0.607,2.38,0.0683,1.81,1.06,2.39,3.71,2.81,2.66,1.5,0.0117,0.759,1.02,1.38,0.43,1.55,0.589,1.83
AGTCAAAGTTCTCTAGGTAACGTAAGATTCAGCT,0.109,-0.065,0.22,0.0719,-0.356,0.668,0.831,1.19,0.092,0.81,1.68,2.51,0.928,0.591,0.225,0.000883,0.167,0.366,0.183,0.732
CGTCATAGTTCAACTAAGGTAACGTAAAGCACGC,3.55,3.63,1.02,2.13,0.806,3.13,1.66,2.25,0.562,1.56,0.114,1.07,0.48,1.14,1.81,3.86,1.23,2.73,1.04,3.59
CGTCAAAATTCAAGGTAACGTAACAGAAAGCAGC,0.068,-0.273,0.242,0.13,0.187,0.331,0.678,0.108,0.0221,0.028,0.000306,0.704,0.815,0.761,0.474,-0.0296,0.268,0.363,0.932,0.208
TCATATAGGTAAATGCGAGGTGAAAGTCCGATCT,1.14,1.58,0.216,0.944,-0.00137,2.07,1.06,2.53,4.02,3.07,4.13,3.06,1.27,1.1,1.14,1.1,0.0797,1.67,1.15,0.77
GCATATAGGTAATACATGGTGAAAGTCCGATTGT,-0.0336,0.0177,0.188,-0.279,-0.173,0.369,0.96,0.694,0.313,0.476,3.87,2.35,0.904,0.833,0.511,0.00943,0.145,0.174,0.397,-0.202
AGTCAAATTTCAGGACGAGGTAACGTAAAGCACG,0.0503,-0.145,0.0565,0.0191,-0.153,-0.229,0.688,-0.178,-0.0529,-0.261,-0.406,0.239,0.677,0.285,0.523,-0.111,0.169,0.428,0.17,0.269
CCGACTGGGGCATAAGGTTACCAAAAGCCAGCCC,0.243,1.26,-0.202,0.884,-1.26,2.36,2.34,3.15,0.904,2.48,2.7,3.25,-0.301,-0.942,0.779,0.576,-0.64,1.73,0.0494,1.81
GGAACGAGGGCAAAGTTGATGGCATCTGTCGACG,1.36,1.13,-0.0159,0.949,-0.264,4.09,6.37,6.89,5.45,6.81,4.48,4.33,0.423,0.295,0.411,1.39,0.213,1.59,-0.52,2.48
GGAACGAGGGCAAGTTGATATCAGAGTTTGATGG,0.903,0.358,-0.105,0.453,-0.362,1.73,1.22,1,0.0363,0.552,3.98,2.65,0.634,0.177,0.61,0.864,0.655,0.687,-0.152,2.57
TTACCAAGGTGTGCTGAGGTCGTTGATCCAACTC,0.714,0.293,-0.284,0.587,-0.354,0.88,-0.381,0.606,-0.307,0.00377,-0.56,0.137,-0.549,-0.745,0.0378,2.18,0.694,1.18,-0.699,0.629
CCTAGCAGGCCAATCTGGGTCACTCAGGGCTTGA,0.175,0.973,-0.637,0.336,-1.06,2.61,1.81,2.15,-0.232,1.52,3.91,4.83,0.915,-1.07,0.808,0.386,-0.579,1.64,-0.57,1.35
TGAGTGAGGTTATAAGATCAGGGAACGTTGCAAA,1.06,1.07,-0.22,0.866,0.134,2.47,0.711,1.23,0.53,0.855,-0.596,0.754,0.555,-0.0846,0.652,0.754,0.0305,1.06,0.466,1.25
GATACAGGGTCTAGGCCAGAGTACGCGTATTGAT,-0.772,-0.631,-0.516,-0.894,-1.47,-0.516,0.629,0.0439,-0.269,-0.108,-0.37,0.257,-1.76,-0.427,-0.543,-0.687,-0.433,-0.694,-0.222,0.0286
AATACAGGGTCATCGTAGGCCAGAGTTCGCACAG,7.34,6.57,3.73,4.63,1.44,5.93,7.18,6.46,2.9,5.18,2.96,4.45,1.89,1.85,3.53,5.76,2.02,5.59,0.95,4.33
TATGCTAGGTCAGTTGGTCAGCTAACGAGCTGCC,0.676,1.92,0.835,0.423,1.02,1.46,1.17,1.26,0.0933,0.733,1.61,2.75,1.5,0.759,0.0439,0.247,-0.553,0.47,-0.649,3.04
CATACAGGGTCAGCTAAGCCAGAGTAGGGACGGC,4.23,2.89,0.0357,2.17,0.175,4.39,3.57,2.87,0.539,1.9,1.39,2.48,1.15,0.523,1.5,2.16,-0.442,3.02,0.0387,3.9
